Measurements published in PubChem BioAssay (NCATS).
Results filed as inconclusive are left out. Unmarked numbers belong to inactive results. Calls of active or inactive are those of the source. Calls come from the whole dose curve; as a rule, active = well fitted inhibition curve with a large enough effect; inconclusive = small, poorly fitted or top-dose-only effect; inactive = flat fitted curve, though single readings scatter.

molecular target: Voltage-gated inwardly rectifying potassium channel KCNH2 (Homo sapiens) (UniProt Q12809); experiment: qHTS Assay for Small Molecule Inhibitors of the Human hERG Channel Activity (AID 588834); conditions: U2OS BacMam hERG, FluxOR thallium flux fluorescence; series mostly up to 46.1 µM; activity change, negative = inhibition: at the top concentration;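 note: lower thallium flux fluorescence means stronger hERG block; nearly all actives have a fitted effect of over 50% in size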; for activity change, negative = inhibition: top concentration of the series differs between compounds
Procedure, shortened: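 Cells were infected with hERG-BacMam virus for 4 hrs at room temperature, grown overnight, then seeded at 2000/well. After dye loading and roughly 10 min compound treatment, thallium influx was triggered and fluorescence recorded.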
% is set by controls: 0 for no effect and ±100 for the full control effect; potency is the fitted concentration of half-maximal effect.

Sequence of Voltage-gated inwardly rectifying potassium channel KCNH2 (Homo sapiens) (Q12809 whole entry, looked up): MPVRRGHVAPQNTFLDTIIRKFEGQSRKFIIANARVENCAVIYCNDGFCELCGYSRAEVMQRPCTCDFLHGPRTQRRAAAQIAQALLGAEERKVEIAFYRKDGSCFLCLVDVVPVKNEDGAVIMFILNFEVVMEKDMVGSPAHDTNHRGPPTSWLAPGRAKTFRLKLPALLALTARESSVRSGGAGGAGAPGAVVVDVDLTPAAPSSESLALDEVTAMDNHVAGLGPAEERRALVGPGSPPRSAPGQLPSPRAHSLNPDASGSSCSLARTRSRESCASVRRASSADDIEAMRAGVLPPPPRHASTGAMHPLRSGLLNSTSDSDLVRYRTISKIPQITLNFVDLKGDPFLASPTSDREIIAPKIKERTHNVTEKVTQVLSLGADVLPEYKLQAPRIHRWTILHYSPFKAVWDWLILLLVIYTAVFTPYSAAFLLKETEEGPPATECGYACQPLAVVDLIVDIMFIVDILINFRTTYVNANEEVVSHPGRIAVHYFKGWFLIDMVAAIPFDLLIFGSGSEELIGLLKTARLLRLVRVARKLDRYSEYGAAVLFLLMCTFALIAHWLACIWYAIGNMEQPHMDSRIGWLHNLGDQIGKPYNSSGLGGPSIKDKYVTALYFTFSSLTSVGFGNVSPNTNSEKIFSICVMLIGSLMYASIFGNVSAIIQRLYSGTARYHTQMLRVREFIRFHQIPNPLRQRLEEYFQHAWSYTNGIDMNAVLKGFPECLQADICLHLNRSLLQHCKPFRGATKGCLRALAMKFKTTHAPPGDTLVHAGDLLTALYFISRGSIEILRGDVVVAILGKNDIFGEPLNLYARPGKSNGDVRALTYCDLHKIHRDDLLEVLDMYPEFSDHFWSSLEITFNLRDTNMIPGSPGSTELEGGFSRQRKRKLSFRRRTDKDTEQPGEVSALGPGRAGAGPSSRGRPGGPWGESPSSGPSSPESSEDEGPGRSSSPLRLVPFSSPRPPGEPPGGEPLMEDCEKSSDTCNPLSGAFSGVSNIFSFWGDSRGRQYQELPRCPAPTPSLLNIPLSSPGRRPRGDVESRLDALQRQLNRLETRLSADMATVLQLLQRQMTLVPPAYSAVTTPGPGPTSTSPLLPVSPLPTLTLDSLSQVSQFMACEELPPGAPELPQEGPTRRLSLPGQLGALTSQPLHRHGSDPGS

Structure (SMILES)	activity change, negative = inhibition	Potency
CN[C@H](CC(C)C)C(=O)N[C@H]1C(=O)N[C@@H](CC(N)=O)C(=O)N[C@H]2C(=O)N[C@H]3C(=O)N[C@H](C(=O)N[C@H](C(=O)O)c4cc(O)cc(O)c4-c4cc3ccc4O)[C@H](O)c3ccc(c(Cl)c3)Oc3cc2cc(c3O[C@@H]2O[C@H](CO)[C@@H](O)[C@H](O)[C@H]2O[C@H]2C[C@](C)(N)[C@H](O)[C@H](C)O2)Oc2ccc(cc2Cl)[C@H]1O	-7.26%	
NCCCCC(=O)O	-1.99%	
CC(=O)SCC[N+](C)(C)C	8.81%	
O=C1NC(O)=NC1(c1ccccc1)c1ccccc1	2.46%	
CC12C(=O)OC(=O)C1(C)C1CCC2O1 (stereo not drawn)	11.1%	
O=C(O)CCCC[C@@H]1CCSS1	21.6%	
C=C/C(C)=C/[C@@]1(C)SC(=O)C(C)=C1O	5.86%	
O=C(O)[C@@H]1C[C@H](C(=O)O)N1	5.02%	
C[C@@H](CN1CCC(Cc2ccccc2)CC1)[C@@H](O)c1ccc(O)cc1		0.631 µM (active)
N#C/C(=C\c1ccc(O)c(O)c1)C(=O)NCc1ccccc1		12.6 µM (active)
COc1cc2c(CCNC(C)=O)c[nH]c2cc1Cl	8.61%	
CN(C)c1nc2c(Br)c(Br)c(Br)c(Br)c2[nH]1	-21.1%	
NC(CCCP(=O)(O)O)C(=O)O (stereo not drawn)	0.928%	
C[C@@H](NC(=O)/C(C#N)=C/c1ccc(O)c(O)c1)c1ccccc1	-3.94%	
CO[C@H]1C[C@@H]2CC[C@@H](C)[C@@](O)(O2)C(=O)C(=O)N2CCCC[C@H]2C(=O)O[C@H]([C@H](C)C[C@@H]2CC[C@@H](O)[C@H](OC)C2)CC(=O)[C@H](C)C=C(C)[C@@H](O)[C@@H](OC)C(=O)[C@H](C)C[C@H](C)/C=C/C=CC=C1C		inactive
O=C(/C=C/c1ccc(O)cc1)c1ccc(O)cc1O		3.98 µM (active)
CC1(C)[C@@H](O[C@H]2O[C@H](C(=O)O)[C@@H](O)[C@H](O)[C@H]2O[C@@H]2O[C@H](C(=O)O)[C@@H](O)[C@H](O)[C@H]2O)CC[C@]2(C)[C@H]3C(=O)C=C4[C@@H]5C[C@@](C)(C(=O)O)CC[C@]5(C)CC[C@@]4(C)[C@]3(C)CC[C@@H]12	-20.7%	
CC1CN(S(=O)(=O)c2cccc3cnccc23)CCN1 (stereo not drawn)	3.73%	
CCN1/C(=C/C(C)=O)Sc2ccc(OC)cc21	4.02%	

Structure (SMILES)	activity change, negative = inhibition	Potency
COc1ccccc1CNCCCCCCNCCCCCCCCNCCCCCCNCc1ccccc1OC	8.72%	
CN(C)[C@@H]1C(=O)C(C(=O)NCN2CCCC2)=C(O)[C@@]2(O)C(=O)C3=C(O)c4c(O)cccc4[C@@](C)(O)C3C[C@@H]12 (stereo partly drawn)		inactive
Cc1onc(-c2c(F)cccc2Cl)c1C(=O)N[C@@H]1C(=O)N2[C@@H]1SC(C)(C)[C@@H]2C(=O)O		inactive
CN1CCc2cc(NC(=O)Nc3cccnc3)ccc21	25%	
O=C(O)CC1CCCc2ccccc2C1O (stereo not drawn)	9.22%	
O=C(O)CNC(=O)C(CS)Cc1ccccc1 (stereo not drawn)	-1.19%	
O=C1O/C(=C/Br)CCC1c1cccc2ccccc12 (stereo not drawn)		5.62 µM (active)
NC(=O)C(=O)O	11.1%	
NCCCCCCCCCCN	0.747%	
COc1cccc2c1C(=O)c1c(O)c3c(c(O)c1C2=O)C[C@@](O)(C(=O)CO)C[C@@H]3O[C@H]1C[C@H](N)[C@H](O[C@@H]2CCCCO2)[C@H](C)O1	11.3%	
COC(=O)[C@H]1[C@H]2C[C@@H]3c4[nH]c5cc(OC)ccc5c4CCN3C[C@H]2C[C@@H](OC(=O)/C=C/c2cc(OC)c(OC)c(OC)c2)[C@@H]1OC		7.94 µM (active)
Oc1cc(O)cc(/C=C/c2ccc(O)c(O)c2)c1	-23.3%	
N=C(N)SCCc1ccc(CCSC(=N)N)cc1	1.34%	
CCCCCCCCCCCCCCCCCC(=O)OC(CC(=O)O)C[N+](C)(C)C (stereo not drawn)	-13.7%	
O=C(Nc1cccc(C(=O)Nc2ccc(S(=O)(=O)O)c3cc(S(=O)(=O)O)cc(S(=O)(=O)O)c23)c1)Nc1cccc(C(=O)Nc2ccc(S(=O)(=O)O)c3cc(S(=O)(=O)O)cc(S(=O)(=O)O)c23)c1	5.5%	
CC[C@H]1OC(=O)[C@H](C)C(=O)[C@H](C)[C@@H](O[C@@H]2O[C@H](C)C[C@H](N(C)C)[C@H]2O)[C@](C)(OC)C[C@@H](C)C(=O)[C@H](C)[C@H]2N(CCCCn3cnc(-c4cccnc4)c3)C(=O)O[C@]12C		inactive
Cc1ccc(O)c(N=Nc2ccccc2)n1	-18.6%	
CC(C(=O)O)c1ccc(C(=O)c2cccs2)cc1 (stereo not drawn)	5.23% [at 20.6 µM]	
N[C@@H](CC(=O)O)C(=O)O	-0.855%	
